From PubChem BioAssay AID2781 (National Center for Advancing Translational Sciences (NCATS), 2010)
The source made the active and inactive calls.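 How the source made its calls: active means compound whose NMR saturation transfer difference test with menin is positive, showing direct binding to the protein; inactive means the rest.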

Target: Menin (Homo sapiens) (UniProt O00255)
Assay: Confirmation of Inhibitors Targeting the Menin-MLL Interaction in MLL Related Leukemias: NMR spectroscopy to verify direct binding of compounds to menin
Conditions: purified menin, NMR STD binding, 100 uM
Text: qHTS Assay for Inhibitors Targeting the Menin-MLL Interaction in MLL Related Leukemias NIH Chemical Genomics Center [NCGC] NIH Molecular Libraries Probe Centers Network [MLPCN] MLPCN Grant: MH084875-01A1 Assay Submitter (PI): Jolanta Grembecka, Tomasz Cierpicki, University of Virginia Translocations of the MLL (Mixed Lineage Leukemia) gene are frequently found in human leukemias affecting both children and adults. Fusion of MLL to one of more than 60 genes results in generation of oncogenic proteins upregulating Hox genes, which are vital to blood cell development. Patients harboring fusion of the MLL gene suffer from aggressive leukemias and respond poorly to available therapies. All of the oncogenic fusion proteins have a preserved N-terminal fragment of MLL that has been identified to interact with menin. It has been recently discovered that association with menin is critical to the leukemogenic activity of the MLL fusion oncoproteins. Selective targeting of the menin-MLL interaction could provide an attractive therapeutic approach to develop novel drugs for MLL-related leukemias. Small molecules blocking the menin-MLL interaction should reverse the oncogenic potential of MLL fusion proteins. We have developed and optimized a fluorescence polarization-based assay for the identification of Menin-MLL inhibitors. The assay was run employing two different MLL-derived peptides. The present assay uses a 12 amino acid peptide labeled with fluorescein at its N-terminus. This peptide consists of the menin high affinity binding motif from MLL and is potently bound by menin. Another peptide with a mutated sequence, labeled with Texas Red, was used in parallel as a less stringent screen for inhibitors. The present assay was developed to confirm hits from this primary screen, examining saturation transfer differences in NMR spectra upon incubation of the menin protein with compound.
The Menin protein, the MLL-wild type (w.t.) derived peptide (N-terminal 12 amino acids), the MLL-derived peptide labeled with Texas Red and the MLL-w.t. peptide labeled with Fluorescein were kindly supplied by laboratory of Dr. Jolanta Grembecka, University of Virginia. All protein and peptide solutions were stored in single use aliquots at -80C. The Buffer components for all assays were purchased from Sigma-Aldrich (St. Louis, MO) and Invitrogen (Carlsbad, CA). Assay Reagents: 1. Menin protein 2. MLL w.t. 3. NMR buffer: 50mM phosphate, 50mM NaCl, 1mM DTT, pH = 7.5 NMR protocol: 1. Prepare 450 uL of menin (2.5 uM) in complex with 100uM compound in NMR buffer and run STD (Saturation Transfer Difference) on NMR Bruker 600 MHz 2. Prepare 450 uL of menin (2.5 uM) in complex with 100 uM compound and 25uM of MLL w.t. in NMR buffer and run STD (Saturation Transfer Difference) on NMR Bruker 600 MHz

Chain of Menin (Homo sapiens) (O00255 whole entry, looked up): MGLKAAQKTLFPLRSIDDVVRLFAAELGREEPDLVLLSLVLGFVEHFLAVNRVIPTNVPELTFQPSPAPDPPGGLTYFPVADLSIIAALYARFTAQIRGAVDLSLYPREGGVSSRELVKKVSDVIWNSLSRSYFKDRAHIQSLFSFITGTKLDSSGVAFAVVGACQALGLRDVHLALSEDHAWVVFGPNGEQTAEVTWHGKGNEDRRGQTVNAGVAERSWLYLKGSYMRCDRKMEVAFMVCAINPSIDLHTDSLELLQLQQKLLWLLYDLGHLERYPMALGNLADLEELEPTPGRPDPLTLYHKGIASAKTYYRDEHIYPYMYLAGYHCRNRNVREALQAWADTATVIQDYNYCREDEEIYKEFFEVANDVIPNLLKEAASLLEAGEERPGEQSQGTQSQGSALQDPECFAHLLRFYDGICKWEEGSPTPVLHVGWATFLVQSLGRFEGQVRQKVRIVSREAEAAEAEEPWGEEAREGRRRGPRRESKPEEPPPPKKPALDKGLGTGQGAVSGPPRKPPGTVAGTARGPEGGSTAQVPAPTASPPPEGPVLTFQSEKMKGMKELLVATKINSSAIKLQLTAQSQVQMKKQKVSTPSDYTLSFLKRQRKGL

Q: For `O=C(O)CSc1cc(NS(=O)(=O)c2ccc(Br)cc2)c2ccccc2c1O`, which outcome is on record?
A: inactive; negative

Q: Which outcome does the source give for `CCOC(=O)c1cnc2ccc(OCC)cc2c1N1CCN(C)CC1` here?
A: active; positive

Q: For `COC(=O)[C@H](C)NC(=O)c1cc2c(cn1)[nH]c1ccccc12`, which outcome is on record?
A: inactive; negative

Q: `CCc1cc2c(N3CCN(C(=O)c4ccco4)CC3)ncnc2s1` was tested. Which outcome did it give?
A: inactive; negative

Q: With `CCOC(=O)c1cnc2ccc(OC)cc2c1Nc1ccc(N2CCN(C)CC2)cc1` as the molecule, how does the outcome read?
A: inactive; negative

Q: `COc1ccc(S(=O)(=O)Nc2cc(SCC(=O)O)c(O)c3ccccc23)cc1` was tested. Which outcome did it give?
A: inactive; negative

Q: For `CNC[C@H](CC1CCCCC1)NC[C@H](Cc1ccccc1)NCCC12CC3CC(CC(C3)C1)C2`, which outcome is on record?
A: inactive; negative

Q: How did the outcome turn out when `CCNc1ccccc1CP(=O)(c1ccccc1)c1ccccc1O` (stereo not given) was run?
A: inactive; negative

Q: With `CCC[n+]1c2ccccc2cc2ccccc21` as the molecule, how does the outcome read?
A: inactive; negative

Q: How did the outcome turn out when `Oc1ccc(Nc2ncnc3c2oc2ccccc23)cc1` was run?
A: inactive; negative

Q: With `CCC(c1nnnn1Cc1ccc(F)cc1)N1CCN(C2CCCCC2)CC1` (stereo not given) as the molecule, how does the outcome read?
A: active; positive

Q: Which outcome does the source give for `N#Cc1ccc(OCC(O)CN2CCN(C(c3ccccc3)c3ccccc3)CC2)cc1` (stereo not given) here?
A: active; positive

Q: With `NC(=NCCCCCCN=C(N)/N=C(\N)Nc1ccc(Cl)cc1)/N=C(\N)Nc1ccc(Cl)cc1` as the molecule, how does the outcome read?
A: inactive; negative

Q: For `O=C(CS)Nc1ccc2ccccc2c1`, which outcome is on record?
A: inactive; negative

Q: How did the outcome turn out when `CCOc1cc(CNCCc2ccc(S(N)(=O)=O)cc2)ccc1OCc1ccccc1` was run?
A: active; positive

Q: With `O=C(COC(=O)c1ccc(NS(=O)(=O)c2cccs2)cc1)Nc1nc2c(F)c(F)c(F)cc2s1` as the molecule, how does the outcome read?
A: inactive; negative

Q: How did the outcome turn out when `Cc1cc(N/N=C/c2ccc(O)cc2)c2cccc(C)c2n1` was run?
A: inactive; negative

Q: For `CN(C)c1ccc(C2CC(=O)C=C(Nc3ccccc3N)C2)cc1` (stereo not given), which outcome is on record?
A: inactive; negative

Q: `Cc1cc2[nH]c3c(c[n+](C)c4ccccc34)c2cc1C` was tested. Which outcome did it give?
A: inactive; negative

Q: For `COc1ccc(Cn2nnnc2C(c2ccc3ncccc3c2)N2CCN(C3CCCCC3)CC2)cc1` (stereo not given), which outcome is on record?
A: active; positive

Q: For `O=C(Nc1cc(Br)ccc1O)c1cc(-c2ccco2)on1`, which outcome is on record?
A: inactive; negative

Q: With `N=C1c2ccccc2CN1c1ccc(N2CCOCC2)c(S(=O)(=O)Nc2ccc(Cl)cc2)c1` as the molecule, how does the outcome read?
A: inactive; negative

Q: `CCc1cc2c(N3CCN(c4nnc(CC)s4)CC3)ncnc2s1` was tested. Which outcome did it give?
A: inactive; negative

Q: Which outcome does the source give for `CC1CCCCN1S(=O)(=O)c1ccc(C(=O)Nc2ccccc2-c2nc3ccccc3[nH]2)cc1` (stereo not given) here?
A: inactive; negative

Q: `CCCC[n+]1c2ccccc2cc2ccccc21` was tested. Which outcome did it give?
A: inactive; negative

Q: `CCNC(=S)N1CCN(c2nc(CC)nc3sc4c(c23)CCCC4)CC1` was tested. Which outcome did it give?
A: inactive; negative

Q: With `COc1ccccc1NS(=O)(=O)c1cc(NC(=O)Nc2cccc(C)c2)ccc1N1CCCCC1` as the molecule, how does the outcome read?
A: inactive; negative

Q: With `COc1cc(-c2ccc(-[n+]3nc(-c4ccccc4)nn3-c3ccc([N+](=O)[O-])cc3)c(OC)c2)ccc1-[n+]1nc(-c2ccccc2)nn1-c1ccc([N+](=O)[O-])cc1` as the molecule, how does the outcome read?
A: inactive; negative

Q: Which outcome does the source give for `O=C(Nc1cc(Br)ccc1O)c1cc(-c2ccc3c(c2)OCO3)on1` here?
A: inactive; negative

Q: How did the outcome turn out when `CN(C)C(CNc1ncnc2sc3c(c12)CCCCC3)c1ccco1` (stereo not given) was run?
A: active; positive

Q: With `CCCC(c1nnnn1Cc1ccco1)N1CCN(C2CCCC2)CC1` (stereo not given) as the molecule, how does the outcome read?
A: active; positive

Q: `CCc1oc2ccccc2c1C(=O)c1cc(Br)c(O)c(Br)c1` was tested. Which outcome did it give?
A: inactive; negative

Q: `COC(=O)c1ccccc1NC1=C/C(=N\S(=O)(=O)c2ccc(C(=O)O)cc2)c2ccccc2C1=O` was tested. Which outcome did it give?
A: inactive; negative

Q: With `CCc1ccc2c(c1)C(NC(C)=O)C(=O)N2CCN1CCOCC1` (stereo not given) as the molecule, how does the outcome read?
A: inactive; negative

Q: How did the outcome turn out when `COC(=O)Cc1c(C)nc2nc(-c3ccc(OC)cc3)[nH]n2c1=O` was run?
A: inactive; negative

Q: Which outcome does the source give for `CC(C)Sc1nc(N2CCOCC2)c2c3c(sc2n1)COC(C)(C)C3` here?
A: inactive; negative

Q: For `CCCC(c1nnnn1Cc1cccs1)N1CCN(C2CCCC2)CC1` (stereo not given), which outcome is on record?
A: active; positive

Q: With `CC(=O)NC1C(=O)N(CCN2CCOCC2)c2ccc(Cl)cc21` (stereo not given) as the molecule, how does the outcome read?
A: inactive; negative

Q: `COc1ccccc1C(=O)Nc1ccnn1C1CCN(CC2CC=CCC2)CC1` (stereo not given) was tested. Which outcome did it give?
A: active; positive

Q: How did the outcome turn out when `CN(CCOc1ccc(Cl)cc1)CC(O)c1ccccc1` (stereo not given) was run?
A: inactive; negative
